The source of these data is PubChem BioAssay (NCATS).

Values joined by “and” are separate entries in the source; they are usually repeats but may differ in a detail not shown here. Equal entries are not always repeated. Inconclusive results are not listed. The source holds several records for some structures; these can differ, active in one and inactive in another. Active and inactive are the calls of the source. Calls come from the whole dose curve; as a rule, active = well fitted inhibition curve with a large enough effect; inconclusive = small, poorly fitted or top-dose-only effect; inactive = no such curve, though single readings can be large or run the other way. Non-standard residues stand in square brackets, D forms with d. Residues, ends and D or L forms follow the SMILES beside them. *: point of attachment. Sta = CC(C)C[C@H](N)[C@@H](O)CC(=O)O; Isovaleryl = CC(C)CC(=O)*
Potency is the fitted concentration of half-maximal effect.

This assay is described as follows: NS1 protein of Zika virus - qHTS assay to identify small molecule inhibitors in human HEK 293 cells (AID 1347053).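 For activity change, negative = inhibition: plate controls were infected untreated cells for no effect and uninfected cells for full effect.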 Note: nearly all actives have a fitted effect of over 55% in size. The following applies: HEK293 ZIKV MR766 infection, NS1 TR-FRET, 24 h; series mostly up to 46.1 µM; activity change, negative = inhibition: at the top concentration. An excerpt:
National Center for Advancing Translational Sciences [NCATS]
Johns Hopkins University School of Medicine
The non-structural 1 (NS1) protein of zika virus is known to associate with the viral replication complex. This cell-based TR-FRET ZIKV NS-1 assay measures the increased NS-1 protein in human HEK 293 cells after a 24-hour Zika virus infection by a TR-FRET assay readout. A decrease in the Time-resolved fluorescence energy transfer (TR-FRET) signal in this assay by small molecule treatment indicates an inhibitory effect of the small molecule on the expression of Zika virus NS1 correlating with Zika virus replication.
HEK 293 cells were cultured in EMEM (ATCC, Cat. # 30-2003) medium with 10% fetal bovine serum (GE healthcare Life Sciences, Cat. # SH30071.03), and 1% Pen/Strep (Gibco, Cat. # 15140-122). Cells were seeded in the assay plate and incubated at 37 C with 5% CO2 for 20 hours. Compounds were added to cells and incubated for one hour before addition of ZIKV MR766 strain solution to cells (MOI = 0.5). After an incubation at 37 C for 24 hours, the reagent mixture of TR-FRET ZIKV NS1 assay using two anti-ZIKV NS1 antibodies was added to assay plates. The TR-FRET signals in assay plates were measured using an Envision plate reader (PerkinElmer). Data were normalized by using the cell-containing wells without ZIKV as a negative control (0% NS-1) and wells containing ZIKV infected cells as a positive control (100% NS-1 level).
With `Cc1nccn1CC1CCc2c(c3ccccc3n2C)C1=O` (stereo not given), the Potency result is “inactive”.
With `O=c1oc2cc(O)ccc2s1`, the “activity change, negative = inhibition” value is -17.2% (inactive).
As to `CCCCCCCCOc1ccccc1C(=O)Nc1ccc(C(=O)OCC[N+](C)(CC)CC)cc1`, the “activity change, negative = inhibition” value was 4.6% (inactive).
Still for that read-out and setting: as for `COc1ccc(C2(C#N)CCC(C(=O)O)CC2)cc1OC1CCCC1` (stereo not given), the figure is 1.43% (inactive).
Still for that read-out and setting: as for `C[C@H](Cc1ccc(O)c(O)c1)[C@@H](C)Cc1ccc(O)c(O)c1`, the figure is -1.13% (inactive).
As for `COC(=O)N[C@H](C(=O)N[C@@H](Cc1ccccc1)[C@@H](O)CN(Cc1ccc(-c2ccccn2)cc1)NC(=O)[C@@H](NC(=O)OC)C(C)(C)C)C(C)(C)C`, the Potency result is “inactive”.
On the same count and under the same terms, as for `Clc1ccc(C(Cn2ccnc2)OCc2c(Cl)cccc2Cl)c(Cl)c1` (stereo not given), the entry is “inactive and 14.8 µM (active)”; as for `Cc1cc(O)c2c(c1)C(=O)c1cc(O)cc(O)c1C2=O`, “inactive”; as for `COCCCOc1ccnc(CS(=O)c2nc3ccccc3[nH]2)c1C` (stereo not given), “inactive”.
For `N=C(N=C(N)N)N1CCOCC1`, the Potency entry was “inactive”.
For `CC(C)CC(=O)N[C@H](C(=O)N[C@H](C(=O)N[C@@H](CC(C)C)[C@@H](O)CC(=O)N[C@@H](C)C(=O)N[C@@H](CC(C)C)[C@@H](O)CC(=O)O)C(C)C)C(C)C` (Isovaleryl-VV[Sta]A[Sta]-OH), the “activity change, negative = inhibition” value was -3.54% (inactive).
Regarding `Nc1ccc(S(N)(=O)=O)cc1`, the Potency result was “inactive”.
Take `Cc1ccc(NC(=O)c2ccc(CN3CCN(C)CC3)cc2)cc1Nc1nccc(-c2cccnc2)n1`: the “activity change, negative = inhibition” value is 3.34% (inactive).
Turning to `CCOC(=O)C(C)Oc1cccc2c(=O)n(CC(=O)Nc3ccc4c(c3)OCCO4)ccc12` (stereo not given), the Potency result is “inactive”.
`CCc1nc(N)nc(N)c1-c1ccc(Cl)cc1`: the Potency is 9350 nM (active).
As for `CCCCc1ccc2nc(NC(=O)OC)[nH]c2c1`, the Potency is 1.32 µM (active) and inactive.
Still for that read-out and setting: as for `CC1(C)C(=O)N(CCN2CCC(C(=O)c3ccc(F)cc3)CC2)c2ccccc21`, the entry is “inactive”; as for `CCCOc1ccc2nc(NC(=O)OC)[nH]c2c1`, 46.9 nM (active).
In the case of `NC(=NCc1ccccc1)NC(=O)c1nc(Cl)c(N)nc1N`, the Potency result was “inactive”.
For the compound `Clc1ccc(C(Cn2ccnc2)OCc2ccsc2Cl)c(Cl)c1` (stereo not given), the “activity change, negative = inhibition” value is 36% (inactive).
On the same count and under the same terms, as for `CC(S)C(=O)NCC(=O)O` (stereo not given), the figure is 0.831% (inactive).
For the compound `CCCCC(CC)COC(=O)C(C#N)=C(c1ccccc1)c1ccccc1` (stereo not given), the Potency result was “inactive and 23.5 µM (active)”.
Same read-out and setting: as for `O=c1ccc2ccc(O)c(O)c2o1`, the entry is “inactive”.
For the compound `O=C(O)c1cccc(-c2noc(-c3ccccc3F)n2)c1`, the “activity change, negative = inhibition” value was -3.11% (inactive).
`C[C@]12CCC(=O)C=C1CC[C@@H]1[C@H]2[C@@H](O)C[C@@]2(C)[C@H]1CC[C@]2(O)C(=O)CO`: the “activity change, negative = inhibition” value was 3.64% (inactive).
The same measure, in the same setting: as for `CC(=O)N1CCN(c2ccc(OC[C@H]3CO[C@](Cn4ccnc4)(c4ccc(Cl)cc4Cl)O3)cc2)CC1`, the figure is 31% (inactive).
`O=C(c1ccccc1)c1ccc2n1CCC2C(=O)O` (stereo not given): the Potency entry was “inactive”.
As for `CN(C)C(=O)COC(=O)Cc1ccc(OC(=O)c2ccc(N=C(N)N)cc2)cc1`, the Potency entry is “inactive”.
As to `C[C@@H](N)C1CCC(C(=O)Nc2ccncc2)CC1` (stereo not given in full), the Potency entry was “inactive”.
On to `O=C(O)c1cn(-c2ccc(F)cc2)c2cc(N3CCNCC3)c(F)cc2c1=O`, for which the “activity change, negative = inhibition” value was -10.3% [at 20.1 µM] (inactive).
Take `CC1(C)CCC(C)(C)c2cc(NC(=O)c3ccc(C(=O)O)cc3)ccc21`: the Potency entry was “inactive”.
In the case of `CCCCN(CCCC)CCC(O)c1cc2c(Cl)cc(Cl)cc2c2cc(C(F)(F)F)ccc12` (stereo not given), the “activity change, negative = inhibition” value was 19.4% (inactive).
In the case of `CCOc1cc(CC(=O)N[C@@H](CC(C)C)c2ccccc2N2CCCCC2)ccc1C(=O)O`, the “activity change, negative = inhibition” value is 16.1% (inactive).
For the compound `CC(C)c1ccc2oc3nc(N)c(C(=O)O)cc3c(=O)c2c1`, the Potency result is “inactive”.
Regarding `CC(=O)O[C@H]1C(=O)[C@@]2(C)C([C@H](OC(=O)c3ccccc3)[C@]3(O)C[C@H](OC(=O)[C@H](O)[C@@H](NC(=O)c4ccccc4)c4ccccc4)C(C)=C1C3(C)C)[C@]1(OC(C)=O)CO[C@@H]1C[C@@H]2O` (stereo not given in full), the Potency is 6.6 nM (active).
Still for that read-out and setting: as for `Clc1ccc2c(N3CCN(CCCN4CCN(c5ccnc6cc(Cl)ccc56)CC4)CC3)ccnc2c1`, the entry is “inactive”.
Still for that read-out and setting: as for `O=C(O)CCNC(=O)c1ccc(N=Nc2ccc(O)c(C(=O)O)c2)cc1`, the entry is “inactive”.
In the case of `Cc1ccc(C(=O)c2cc(O)c(O)c([N+](=O)[O-])c2)cc1`, the Potency result was “inactive”.
The same measure, in the same setting: as for `CCN(CC)CCOc1ccc(Nc2ncc3cc(-c4c(Cl)cccc4Cl)c(=O)n(C)c3n2)cc1`, the figure is 166 nM (active); as for `O=C(NC(Cc1cc(=O)[nH]c2ccccc12)C(=O)O)c1ccc(Cl)cc1` (stereo not given), “inactive”.
